The values that follow come from PubChem BioAssay.

Where “and” joins values, the source holds several entries; their conditions need not be identical. Equal entries are not always repeated. Calls of active or inactive are those of the source. Rule as the data show it, unless noted: active = parasite load remaining mostly below about 12% (no sharp cut-off); inactive = mostly above about 10%.

Experiment [1] is described as follows: P. berghei load reduction in hepatocytes – cell-based, HepG2, luciferase luminescence, HepG2 viability, primary screen (AID 624349).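 Also: 100% = mean of DMSO negative control wells on the same plate.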 The following applies: P. berghei liver stage in HepG2, luciferase luminescence, concentration not given here; parasite load remaining: stronger effect = lower value; viability: measured here: HepG2 viability without parasites.
Experiment [2] in a line: Wnt pathway potentiators raising nuclear beta-catenin – imaging, WNT3A-conditioned medium, mouse C2C12, NPC library, primary screen (AID 1117326; in the data active = nuclear beta-catenin stimulation mostly above about 4.2%, no sharp cut-off; inactive = mostly below about 10%). The following applies: stronger effect = higher value.
A short description of experiment [3]: compounds altering viability of human ES cells (AID 493140; call rule not given here;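 also: cells exposed to compounds for four days before counting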). The following applies: human embryonic stem cell survival screen; stronger effect = higher value.
Experiment [4] is described as follows: signal quenchers or enhancers, Cy5 substrate/SSB – biochemical, NIH Clinical Collection, E. coli SSB, artefact control for HCV NS3 helicase inhibitor project (AID 743268; call rule not given here). The following applies: Cy5-oligo bound E. coli SSB, fluorescence interference.
Experiment [5] concerns Hepatitis C virus NS3 helicase. As to the kind of experiment: blockers of NS3h binding to DNA – biochemical, fluorescence polarization, NIH Clinical Collection, primary screen (AID 743270; call rule not given here). The following applies: NS3 helicase binding to Cy5-dT15 DNA, stronger effect = higher value, concentration not given here. In general terms: Polarisation of emitted light reports the rotation of a fluorescent probe.

Experiment [6] addresses Single-stranded DNA-binding protein (Escherichia coli (strain K12)) (UniProt P0AGE0). As to the kind of experiment: SSB-ssDNA binding inhibitors – biochemical, fluorescence polarization, NIH Clinical Collection, counter-screen for HCV NS3 helicase inhibitor project (AID 743271; in the data active = inhibition above about 28%). The following applies: E. coli SSB-DNA binding, stronger effect = higher value, concentration not given here.

Experiment [7] can be described thus: compounds distorting NS3 helicase fluorescence signal – biochemical, NIH Clinical Collection, artefact control for HCV NS3 helicase inhibitor project (AID 743272; call rule not given here;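 also: HCV NS3 helicase with a Cy5 labelled single stranded DNA probe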). The following applies: fluorescence interference counterscreen, HCV NS3 helicase assay; stronger effect = lower value.
Experiment [8] relates to Neuropilin-2 / VEGF-C interaction (human). As to the kind of experiment: small molecules blocking Neuropilin-2/VEGF-C interaction – biochemical, microplate binding format, z-score (AID 743281; call rule not given here). The following applies: microplate NRP2/VEGF-C binding assay; stronger effect = lower value.

Broadly, the viability is a read-out of living cells in per cent, often relative to untreated cells. As to `O=C(NC(Cc1cc(=O)[nH]c2ccccc12)C(=O)O)c1ccc(Cl)cc1` (centres undefined), in experiment [1], the parasite load remaining is 149% (inactive) and 24.1% (inactive); the viability is 88.8% and 69%. In addition, the nuclear beta-catenin stimulation in experiment [2] (at 10 µM) is -0.8% (inactive). In addition, in experiment [2] (stimulation, at 2 µM), the nuclear beta-catenin stimulation was -1%.

With `O=c1oc2cc(O)ccc2s1`, in experiment [1], the parasite load remaining is 62.7% (inactive) and the viability stood at 88.6%. Moreover, the nuclear beta-catenin stimulation in experiment [2] (at 10 µM) is -2.6% (inactive). The nuclear beta-catenin stimulation in experiment [2] (stimulation, at 2 µM) came to 0.6%.

Regarding `OC[C@H]1O[C@@H](Oc2ccc(O)cc2)[C@H](O)[C@@H](O)[C@@H]1O`, in experiment [1], the parasite load remaining is 102% (inactive) and the viability was 72.2%. Moreover, in experiment [2] (at 10 µM), the nuclear beta-catenin stimulation is -2.1% (inactive). For the same compound, in experiment [2] (stimulation, at 2 µM), the nuclear beta-catenin stimulation turned out to be 1%.

For `CN(C)c1ccc2nc3ccc(=[N+](C)C)cc-3sc2c1`, in experiment [1], the parasite load remaining is 0.205% (inactive) and the viability is 47.9%. Moreover, in experiment [2] (at 10 µM), the nuclear beta-catenin stimulation was 3.1% (inactive). Besides, the nuclear beta-catenin stimulation in experiment [2] (stimulation, at 2 µM) came out at 2.2%.

With `CN(C)CCc1c[nH]c2ccc(CS(=O)(=O)N3CCCC3)cc12`, in experiment [1], the parasite load remaining is 135% (inactive) and the viability came out at 87.9%. Further, the nuclear beta-catenin stimulation in experiment [2] (at 10 µM) was 1.7% (inactive). Also, in experiment [2] (stimulation, at 2 µM), the nuclear beta-catenin stimulation was found to be 1.6%.

As for `CCCCCN(C)CCC(O)(P(=O)(O)O)P(=O)(O)O`, in experiment [1], the parasite load remaining is 28% (inactive) and the viability was determined as 76.5%. In addition, the nuclear beta-catenin stimulation in experiment [2] (at 10 µM) is -3% (inactive). Also, in experiment [2] (stimulation, at 2 µM), the nuclear beta-catenin stimulation was determined as 0.2%.

By inhibition is commonly meant the drop in the measured response relative to a control, in per cent. `COC(=O)C1=C(C)NC(C)=C(C(=O)OC(C)C)C1c1cccc2nonc12` (centres undefined): the survival in experiment [3] is 16.1 (inactive). Moreover, in experiment [1], the parasite load remaining was 105% (inactive) and 85.6% (inactive). Moreover, the viability in experiment [1] is 74.3% and 66.7%. Moreover, the values for the fluorescence ratio in experiment [4] and in experiment [7] were 1.01 (inactive) and 0.98 (inactive), respectively. Also, the values for the inhibition in experiment [5] and in experiment [6] were 6.73% (inactive) and 4.52% (inactive), respectively. Also, the z-score in experiment [8] was -2.69 (inactive). Moreover, the nuclear beta-catenin stimulation was 28.6% (inactive) in experiment [2] (at 10 µM) and 0.3% in experiment [2] (stimulation, at 2 µM).

In the case of `COC(=O)N/N=C/c1c[n+]([O-])c2ccccc2[n+]1[O-]`, the parasite load remaining in experiment [1] is 174% (inactive) and 86.3% (inactive) and 64.3% (inactive). The viability in experiment [1] is 93.9% and 108% and 125%. For the same compound, the nuclear beta-catenin stimulation is 1.7% (inactive) in experiment [2] (at 10 µM) and 5.8% in experiment [2] (stimulation, at 2 µM).

Regarding `COc1ccnc(CS(=O)c2nc3ccc(OC(F)F)cc3[nH]2)c1OC` (centres undefined), in experiment [1], the parasite load remaining was 154% (inactive) and 46.8% (inactive) and 36.5% (inactive); the viability was 91.7% and 94.9% and 116%. The nuclear beta-catenin stimulation in experiment [2] (at 10 µM) was -0.4% (inactive). The nuclear beta-catenin stimulation in experiment [2] (stimulation, at 2 µM) was found to be 1.1%.

For the compound `Nc1ncnc2c1ncn2[C@@H]1O[C@H](CO)[C@@H](O)[C@H]1O`, in experiment [1], the parasite load remaining is 102% (inactive) and 72.2% (inactive); the viability is 77.4% and 98.9%. Moreover, the nuclear beta-catenin stimulation in experiment [2] (at 10 µM) was 10.9% (inactive). Also, the nuclear beta-catenin stimulation in experiment [2] (stimulation, at 2 µM) is 1.8%.

For the compound `CC(N)C(=O)OC(C)(C)Cc1ccc(Cl)cc1` (centres undefined), in experiment [1], the parasite load remaining was 159% (inactive) and the viability worked out at 87.1%. For the same compound, the nuclear beta-catenin stimulation in experiment [2] (at 10 µM) is 8% (inactive). The nuclear beta-catenin stimulation in experiment [2] (stimulation, at 2 µM) amounted to 3.3%.

As to `Nc1ccc(C(=O)Oc2ccccc2)c(O)c1`, in experiment [1], the parasite load remaining is 67.6% (inactive) and the viability is 172%. The nuclear beta-catenin stimulation in experiment [2] (at 10 µM) is 0.2% (inactive). In experiment [2] (stimulation, at 2 µM), the nuclear beta-catenin stimulation stood at 2.9%.

Regarding `O=c1[nH]cnc2c1ncn2[C@H]1CC[C@@H](CO)O1`, the parasite load remaining in experiment [1] is 41.8% (inactive) and 84.4% (inactive) and 65.2% (inactive). In addition, the viability in experiment [1] is 46.9% and 69.4% and 110%. For the same compound, the figures for the fluorescence ratio in experiment [4] and in experiment [7] were 1.06 (inactive) and 1.01 (inactive), respectively. For the same compound, the inhibition in experiment [5] was 1.19% (inactive); in experiment [6], 0.67% (inactive). Further, the result in experiment [8] was inactive. The nuclear beta-catenin stimulation was -2.1% (inactive) in experiment [2] (at 10 µM) and -0.4% in experiment [2] (stimulation, at 2 µM).

Take `CCCc1cc(C(N)=S)ccn1`: the parasite load remaining in experiment [1] was 145% (inactive) and 18.2% (inactive). In addition, in experiment [1], the viability is 83.8% and 63%. Also, the nuclear beta-catenin stimulation was 0.2% (inactive) in experiment [2] (at 10 µM) and 2% in experiment [2] (stimulation, at 2 µM).

Consider `C#C[C@]1(O)CC[C@H]2[C@@H]3CCc4cc(O)ccc4[C@H]3CC[C@@]21C`, for which, in experiment [1], the parasite load remaining was 111% (inactive). In experiment [1], the viability was found to be 66.2%. Also, the figures for the fluorescence ratio in experiment [4] and in experiment [7] were 0.98 (inactive) and 0.92 (inactive), respectively. The values for the inhibition in experiment [5] and in experiment [6] were 1.98% (inactive) and -0.87% (inactive), respectively. In addition, the nuclear beta-catenin stimulation in experiment [2] (at 10 µM) was 1.5% (inactive); in experiment [2] (stimulation, at 2 µM), 0.8%.

Consider `Cc1cc(C)cc(OCC2CNC(=O)O2)c1` (centres undefined), for which, in experiment [1], the parasite load remaining was 135% (inactive) and 58.1% (inactive); the viability was 90% and 111%. Further, in experiment [2] (at 10 µM), the nuclear beta-catenin stimulation is -0.1% (inactive). For the same compound, the nuclear beta-catenin stimulation in experiment [2] (stimulation, at 2 µM) was determined as 0.2%.

For the compound `NS(=O)(=O)Cc1noc2ccccc12`, in experiment [1], the parasite load remaining was 75.4% (inactive) and 46.4% (inactive). Moreover, the viability in experiment [1] is 89.2% and 110%. In addition, the fluorescence ratio in experiment [4] and in experiment [7] was 1 (inactive) in each case. Also, the inhibition in experiment [5] is -6.82% (inactive); in experiment [6] it was -4.29% (inactive). Also, the nuclear beta-catenin stimulation in experiment [2] (at 10 µM) was 0.1% (inactive); in experiment [2] (stimulation, at 2 µM) it was 0.4%.

Regarding `CCCCCCCCCCCCCCCCOP(=O)([O-])OCC[N+](C)(C)C`, in experiment [1], the parasite load remaining was 146% (inactive) and 43% (inactive); the viability is 78.6% and 106%. Besides, the nuclear beta-catenin stimulation in experiment [2] (at 10 µM) was -0.6% (inactive). The nuclear beta-catenin stimulation in experiment [2] (stimulation, at 2 µM) is 1.9%.

For the compound `COc1ccc2cc1Oc1ccc(cc1)C[C@H]1c3c(cc4c(c3Oc3cc5c(cc3OC)CCN(C)[C@@H]5C2)OCO4)CCN1C`, in experiment [1], the parasite load remaining was 105% (inactive) and the viability turned out to be 82.3%. For the same compound, the nuclear beta-catenin stimulation in experiment [2] (at 10 µM) is 64.7% (active). The nuclear beta-catenin stimulation in experiment [2] (stimulation, at 2 µM) stood at 7.1%.

Turning to `COC(=O)Nc1nc2ccc(S(=O)c3ccccc3)cc2[nH]1` (centres undefined), in experiment [1], the parasite load remaining was 162% (inactive) and 87.1% (inactive) and 49.8% (inactive); the viability was 85.8% and 93.1% and 68.5%. Besides, in experiment [2] (at 10 µM), the nuclear beta-catenin stimulation is 57.7% (active). The nuclear beta-catenin stimulation in experiment [2] (stimulation, at 2 µM) was determined as 58.1%.

As to `O=c1ccc2ccccc2o1`, in experiment [1], the parasite load remaining is 71% (inactive) and the viability is 94.5%. For the same compound, the nuclear beta-catenin stimulation in experiment [2] (at 10 µM) is -0.2% (inactive). Besides, the nuclear beta-catenin stimulation in experiment [2] (stimulation, at 2 µM) was -0.6%.

With `CC1(C)O[C@@H]2C[C@H]3[C@@H]4C[C@H](F)C5=CC(=O)C=C[C@]5(C)[C@@]4(F)[C@@H](O)C[C@]3(C)[C@]2(C(=O)CO)O1`, the parasite load remaining in experiment [1] was 46.3% (inactive) and 25.1% (inactive). Also, the viability in experiment [1] is 96.3% and 68%. The fluorescence ratio was 1 (inactive) in experiment [4] and 0.97 (inactive) in experiment [7]. The inhibition in experiment [5] was -1.36% (inactive); in experiment [6], 0.29% (inactive). Moreover, the nuclear beta-catenin stimulation was -1.6% (inactive) in experiment [2] (at 10 µM) and 2% in experiment [2] (stimulation, at 2 µM).

Take `C[C@@H]1C[C@H]2[C@@H]3C[C@H](F)C4=CC(=O)C(Cl)=C[C@]4(C)[C@@]3(F)[C@@H](O)C[C@]2(C)[C@@]1(O)C(=O)CO`: the parasite load remaining in experiment [1] was 117% (inactive). Besides, the viability in experiment [1] amounted to 79.4%. The fluorescence ratio in experiment [4] was 1 (inactive); in experiment [7], 0.96 (inactive). In addition, the inhibition in experiment [5] is 6.73% (inactive); in experiment [6] it was 7.6% (inactive). Also, the nuclear beta-catenin stimulation in experiment [2] (at 10 µM) is 1.5% (inactive); in experiment [2] (stimulation, at 2 µM) it was 1.3%.
